# Screening results deposited in PubChem BioAssay by Broad Institute.
# ERp5 inh: inhibitors of ERp5-driven insulin aggregation, primary screen, biochemical, turbidity, absorbance 650 nm, single point. inhibition, % at 9.99 µM. 350,000 compounds, 0.05% hits. 90 min;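 active means mean replicate inhibition above about 25%, with every replicate also reaching it, limit read from the data, passing the limit was not always enough; inconclusive means only one of those two criteria met; inactive means neither criterion met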
# DENV2 CPE: inhibitors of DENV2 cytopathic effect, primary screen, cell-based, plate reader, single concentration; DENV2-infected cells, cytopathic effect rescue; CPE inhibition, % at 9.99 µM; 350,000 compounds, 1.7% hits; in the data active means CPE inhibition above about 20%, passing the limit was not always enough; inconclusive means no clear call, values can overlap the other calls; tested in BHK-21 cells;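 further: 0% = median of neutral control wells and 100% = median of positive control wells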
# MLL AF4-AF9 inh: inhibitors of AF4 peptide binding to AF9, primary screen, biochemical, AlphaScreen, biotin-AF4 peptide, FLAG-AF9, single point; inhibition, % at 10 µM; 350,000 compounds, 0.47% hits;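 active means every replicate reaching a set inhibition limit, whatever the replicate mean, cut at about 25% in these data; inconclusive means mean inhibition reaches that limit but some replicates miss it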;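 further: 0% = plate neutral control median and 100% = total signal loss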
# ERAP1 inh: human ERAP1 aminopeptidase inhibitors, primary screen, biochemical, single point, plate reader; 340,000 compounds, 0.15% hits; inhibition, % at 10.7 µM; recombinant ERAP1, Leu-AMC fluorescence, 60 min; AID 652197, 2013; Endoplasmic reticulum aminopeptidase 1 (Homo sapiens), Q9NZ08;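 active means mean replicate inhibition of at least 30%, or all replicates individually reaching that 30% level; inactive means mean below 30% and not every replicate reaching it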;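 further: 0% = neutral control wells and 100% = L-leucinethiol positive control wells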
# PDI turbidity: inhibitors of human PDI, primary screen, biochemical, turbidity, single point, plate reader. 350,000 compounds, 0.052% hits. Protein disulfide-isomerase (Homo sapiens), P07237. AID 588391, 2011. PDI insulin aggregation turbidity, A650, 90 min. inhibition, % at 10 µM;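 active means mean inhibition across replicates of 30% or more, whatever share of single replicates reach that level; inconclusive means mean inhibition below 30% while every single replicate reaches 30%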
# Target sequence (P07237 whole entry, looked up): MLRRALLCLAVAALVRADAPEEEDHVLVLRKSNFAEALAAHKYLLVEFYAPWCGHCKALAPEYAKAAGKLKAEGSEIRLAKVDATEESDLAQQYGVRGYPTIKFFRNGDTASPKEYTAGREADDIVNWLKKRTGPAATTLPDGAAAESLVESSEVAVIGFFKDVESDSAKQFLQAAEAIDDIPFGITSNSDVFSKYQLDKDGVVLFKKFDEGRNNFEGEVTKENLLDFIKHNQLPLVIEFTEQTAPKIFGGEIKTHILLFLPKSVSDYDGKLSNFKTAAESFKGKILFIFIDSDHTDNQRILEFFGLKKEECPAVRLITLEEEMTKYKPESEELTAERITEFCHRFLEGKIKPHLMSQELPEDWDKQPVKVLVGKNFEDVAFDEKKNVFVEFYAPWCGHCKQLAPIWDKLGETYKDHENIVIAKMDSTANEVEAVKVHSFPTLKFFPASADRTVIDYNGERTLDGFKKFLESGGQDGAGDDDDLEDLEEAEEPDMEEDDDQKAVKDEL
# AlphaScreen intf: AlphaScreen signal interference counter-screen, dose response, artefact control, biochemical, cherry-picked samples, luminescence. 530 compounds, 45% hits. AC50, µM (titrated, usually from 12 µM), for inactives: top-dose activity change, negative = inhibition. shares compounds with MLL AF4-AF9 inh; cut-off not given, nearly all actives have AC50 up to about 14 µM
# Active calls of the source: *; u = inconclusive; x = not tested or not shown. An excerpt weighted towards active compounds, which were near 1.8% of everything screened.
SMILES,ERp5 inh,DENV2 CPE,MLL AF4-AF9 inh,ERAP1 inh,PDI turbidity,AlphaScreen intf
C[C@@H]1CN([C@@H](C)CO)C(=O)c2cc(NC(=O)CCC(F)(F)F)ccc2O[C@@H]1CN(C)C(=O)Nc1cccc2ccccc12,-1,17,-2,0,x,x
CN(C)CCNc1ccc2nnn3c4ccc(O)cc4c(=O)c1c23,5,2,-4,1,-3,x
Cc1ccnc(NC(c2ccsc2)c2ccc3ccc(C)nc3c2O)c1 (configuration not stated),-1,9,55*,-6,2,-13%
Cc1noc(C)c1NC(=O)N(C)C[C@@H]1Oc2c(NC(=O)Nc3ccc(C(F)(F)F)cc3)cccc2C(=O)N([C@H](C)CO)C[C@@H]1C,-3,10,-3,-2,x,x
CCOC(=O)c1cn(CC)c2cc(N3CCN(C)CC3)c(F)cc2c1=O,-1,u,-1,-2,2,x
Cc1ccccc1S(=O)(=O)NCC[C@H]1CC[C@H](NC(=O)Nc2cccc(Cl)c2)[C@@H](CO)O1,-3,9,0,0,x,x
Cc1noc(C)c1NC(=O)Nc1ccc2c(c1)CC(=O)N([C@@H](C)CO)C[C@@H](C)[C@@H](CN(C)S(=O)(=O)c1cccs1)O2,-2,36*,u,8,x,x
CCN(CC)CCCNc1ccc2ncn3c4ccc(O)cc4c(=O)c1c23,4,-2,24,33*,-4,-20%
CCN(CC)c1ccc(CNc2ccc3c(c2)ncn3C(C)(C)C)cc1,0,0,41*,1,-1,9µM*
Oc1cc(-c2ccncc2)cc2cccnc12,-8,9,29*,-6,-1,9.1µM*
COc1ccccc1NC(c1cccnc1)c1ccc2cccnc2c1O (configuration not stated),1,5,48*,1,3,-25%
CC1=C/C(=C(\c2cc(C)c(O)c(Br)c2)c2ccccc2S(=O)(=O)O)C=C(Br)C1=O,-4,-7,52*,21,-4,8.9µM*
CO[C@H]1CN(C)C(=O)c2cc(NC(=O)Nc3ccccc3Cl)ccc2OC[C@H](C)NC[C@@H]1C,-9,-3,0,2,x,x
O=C(CNCc1ccco1)Nc1ccc(N2CCCCCC2)cc1,1,9,29*,-1,10,-37%
C[C@H](CO)N1C[C@H](C)[C@@H](CN(C)C(=O)C2CCOCC2)Oc2ncc(C3=CCCCC3)cc2C1=O,8,45*,-1,3,x,x
CCCNC(=O)N1[C@H](CO)[C@H](c2ccccc2)[C@@H]1CNC(=O)c1ccc(F)cc1,x,104*,x,x,x,x
Cc1cc(C)cc(C(=O)N(C)C2CCCN(Cc3ccccc3F)C2)c1 (configuration not stated),3,12,1,2,-82,x
COCC(=O)N1C[C@@H](C)[C@H](OC)CN(C)C(=O)c2ccc(NS(C)(=O)=O)cc2OC[C@H]1C,4,-1,-2,x,x,x
CC(C)C[C@@H](C(=O)NC1CCN(Cc2ccccc2)CC1)N1C(=O)N2CCc3c([nH]c4ccccc34)[C@@]2(C)C1=O,1,-9,37*,-2,x,-2%
COc1ccccc1Nc1nc(NCCO)nc(N2CCCC2)n1,-4,-1,-4,2,-5,x
CC(C)(C)C1=CC(=Nc2ccccc2N)C=C(C(C)(C)C)C1=O,-2,9,73*,3,9,2.7µM*
C#CCOCCOCCOCCNc1nc(N2CCN(C(=O)[C@H]([C@@H](C)CC)n3cc(CCCN=C(N)N)nn3)CC2)nc(N2CCN(C(=O)[C@H](CCCCN)n3cc(CCCC)nn3)CC2)n1,-8,-10,29*,-13,0,-11%
Nc1ccc(N)c(C(=O)O)c1,x,x,27*,x,18,-8%
COc1cccc(C(=O)Nc2ccc3c(c2)OC[C@@H](C)NC[C@@H](C)[C@H](OC)CN(C)C3=O)c1,-5,22*,-3,-2,x,x
CN1[C@@H]2Cn3c(ccc(-c4ccncc4)c3=O)[C@H]1[C@@H](C(=O)Nc1nccs1)[C@@H]2CO,4,3,1,3,x,x
SMILES,ERp5 inh,DENV2 CPE,MLL AF4-AF9 inh,ERAP1 inh,PDI turbidity,AlphaScreen intf
COc1cccc(CC(=O)NNC(=O)CN(C)S(=O)(=O)c2ccc(C)cc2)c1,27*,18,-2,-2,5,x
COc1ccc(NC(=O)CCN2C(=O)c3ccccc3C2=O)c(OC)c1,-2,6,-8,-6,-9,x
C[C@@H]1ON(C)[C@H]2C[C@H]3c4[nH]c5ccc(-c6ccc7c(c6)OCO7)cc5c4CCN3C[C@@H]12,0,8,31*,24,-1,-15%
CNC[C@H]1Oc2ccc(NC(=O)NC(C)C)cc2CC(=O)N([C@H](C)CO)C[C@H]1C,1,-1,-2,-2,x,x
C[C@H]1CN([C@@H](C)CO)C(=O)c2cccc(NC(=O)C3CCCCC3)c2O[C@@H]1CN(C)C(=O)NC1CCCCC1,7,-4,-2,0,x,x
Cn1c(=O)cc2c3c(c(N4CCCCC4)ccc31)C(=O)c1ccccc1-2,-1,0,54*,-1,3,10µM*
CCCNC(=O)N(C)C[C@@H]1Oc2cc(C#CC3CC3)ccc2S(=O)(=O)N([C@@H](C)CO)C[C@H]1C,-4,-2,-1,1,x,x
Cc1ccc(N2C(=O)c3ccccc3C2(O)c2ccccc2)cc1 (configuration not stated),-8,-9,-3,-3,10,x
COc1ccc(NC2=C(NCCO)C(=O)c3ccccc3C2=O)cc1,0,u,56*,-1,5,14µM*
COc1cccc(S(=O)(=O)Nc2ccc3c(c2)[C@H]2C[C@@H](CC(=O)N(C)C)O[C@@H](CO)[C@H]2O3)c1,1,2,0,1,x,x
CN(C)c1cccc2c1C(=O)c1ccccc1C2=O,-3,1,43*,1,2,13µM*
CCNC(=O)[C@H]1[C@H](CO)[C@H]2Cn3c(ccc(/C=C/c4ccccc4)c3=O)[C@@H]1N2C(C)=O,1,4,-1,0,x,x
O=S(=O)(c1ccc(Cl)cc1)N1CCN(Cc2ccc(O)c3ncccc23)CC1,-4,0,75*,-1,-2,-33%
O=C(Cn1cnc2c(OCc3ccccc3)ncnc21)NCC1CCCO1 (configuration not stated),0,3,0,-3,15,x
CN(C)CCCNC(=O)c1ccc(-c2cc(O)c3ncccc3c2)cc1,-7,x,87*,2,13,1.8µM*
